From PubChem BioAssay (NCATS)
Records with an inconclusive call do not appear. A call without a number means that no potency is given here. Active and inactive are the calls of the source. Calls come from the whole dose curve; as a rule, active = well fitted cell-killing curve with a large enough effect; inconclusive = small, poorly fitted or top-dose-only effect, or effect the other way; inactive = no such curve, though single readings can be large or run the other way.
Potency is the fitted concentration of half-maximal effect.

Assay: Quantitative High-Throughput drug screen in 47 multiple myeloma cell lines against the NCATS MIPE library collection: VP6_DJ cell viability assay (AID 1919867); note: nearly all actives have a fitted effect of over 40% in size
Details: ATP luminescence, 48 h; series mostly up to 45.8 µM
Outline: (§1)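 Readout: median RLU from CellTiter-Glo after 5 min at room temperature. Preceding step was 48 h drug treatment of 500 cells/well at 37 °C, 5% CO2, with DMSO-only and media-only control wells.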
For `CCC(C)N(C)C(=O)c1cc2ccccc2c(-c2ccccc2Cl)n1` (stereo not given), the Potency was 6.62 µM (active). In the case of `Nc1nc2ccc(OC(F)(F)F)cc2s1`, the Potency is reported as 18.7 µM (active). For `NCCc1ccc(O)c(O)c1`, the Potency was 23.5 µM (active). With `NS(=O)(=O)c1cc2c(cc1Cl)NC=NS2(=O)=O` the Potency was “inactive”. In the case of `CCN(c1ccccc1)c1cc(NC)[n+](C)c(C)n1`, the Potency is reported as “inactive”. With `CNC[C@H](O)c1cccc(O)c1` the Potency was 1.32 µM (active). With `COCC(=O)NCC=Cc1ccc2ncnc(Nc3ccc(Oc4ccc(C)nc4)c(C)c3)c2c1` the Potency was 18.7 µM (active). With `NC[C@H](O)c1ccc(O)c(O)c1` the Potency was 2.96 µM (active). With `O=C1CCc2cc(OCCCCc3nnnn3C3CCCCC3)ccc2N1` the Potency was “inactive”. With `COc1cc2c(cc1OC)CN(CCc1ccc(NC(=O)c3cccc4c(=O)c5cccc(OC)c5[nH]c34)cc1)CC2` the Potency was “inactive”. In the case of `Cc1cc(Nc2nc(N[C@@H](C)c3ncc(F)cn3)ncc2Cl)n[nH]1`, the Potency is reported as 6.62 µM (active). For `Cc1cnc(Nc2ccc(OCCN3CCCC3)cc2)nc1Nc1cccc(S(=O)(=O)NC(C)(C)C)c1`, the Potency was 0.332 µM (active). With `Cn1cnc([N+](=O)[O-])c1Sc1ncnc2nc[nH]c12` the Potency was 16.6 µM (active).

Assay: Quantitative High-Throughput drug screen in 47 multiple myeloma cell lines against the NCATS MIPE library collection: UTMC2_PLB cell viability assay (AID 1919868); note: nearly all actives have a fitted effect of over 55% in size
Details: CellTiter-Glo ATP luminescence, 48 h; viability (% of DMSO control): at 45.8 µM (top of the series)
Outline: as §1
With `Nc1nccc(-c2ccc3noc(-c4ccc(Cl)cc4)c3c2)n1` the Potency was “inactive”. In the case of `CNC[C@H](O)c1cccc(O)c1`, the Potency is reported as 0.0021 µM (active). In the case of `Cc1csc(NC(=O)c2sc3nc4c(c(C(F)(F)F)c3c2N)CCC4)n1`, the Potency is reported as “inactive”. In the case of `Cn1cnc([N+](=O)[O-])c1Sc1ncnc2nc[nH]c12`, the Potency is reported as 5.26 µM (active).

Assay: Quantitative High-Throughput drug screen in 47 multiple myeloma cell lines against the NCATS MIPE library collection: PE2_PLB cell viability assay (AID 1919869); note: nearly all actives have a fitted effect of over 35% in size
Details: PE2_PLB myeloma cells viability, ATP luminescence, 48 h; series mostly up to 45.8 µM
Outline: as §1
For `OC(CN1CCC(Cc2ccc(F)cc2)CC1)c1ccc(Cl)cc1` (stereo not given), the Potency was “inactive”. In the case of `CCCCCCCc1ccc(CCc2cccc(O)c2C(=O)O)cc1`, the Potency is reported as 20.9 µM (active). In the case of `NS(=O)(=O)c1cc2c(cc1Cl)NC=NS2(=O)=O`, the Potency is reported as “inactive”. With `CCCn1c(=O)c2[nH]c(C34CC5CC3C[C@@H](C5)C4)nc2n(CCC)c1=O` the Potency was “inactive”. For `CCN(c1ccccc1)c1cc(NC)[n+](C)c(C)n1`, the Potency was “inactive”. In the case of `CNC[C@H](O)c1cccc(O)c1`, the Potency is reported as “inactive”. In the case of `COCC(=O)NCC=Cc1ccc2ncnc(Nc3ccc(Oc4ccc(C)nc4)c(C)c3)c2c1`, the Potency is reported as 16.6 µM (active). For `NC[C@H](O)c1ccc(O)c(O)c1`, the Potency was 11.8 µM (active). With `Cc1csc(NC(=O)c2sc3nc4c(c(C(F)(F)F)c3c2N)CCC4)n1` the Potency was “inactive”. With `COc1cc2c(cc1OC)CN(CCc1ccc(NC(=O)c3cccc4c(=O)c5cccc(OC)c5[nH]c34)cc1)CC2` the Potency was 20.9 µM (active). In the case of `Cc1cc(Nc2nc(N[C@@H](C)c3ncc(F)cn3)ncc2Cl)n[nH]1`, the Potency is reported as 10.5 µM (active). In the case of `NNCCc1ccccc1`, the Potency is reported as “inactive”. In the case of `Nc1ncnc2nc(-c3ccc(N4CCOCC4)nc3)cc(-c3cccc(Br)c3)c12`, the Potency is reported as 18.7 µM (active).

Assay: Quantitative High-Throughput drug screen in 47 multiple myeloma cell lines against the NCATS MIPE library collection: PCM6_Riken cell viability assay (AID 1919870); note: nearly all actives have a fitted effect of over 30% in size
Details: CellTiter-Glo ATP, 48 h; series mostly up to 45.8 µM
Outline: as §1
In the case of `N=c1nc(N2CCCCC2)cc(N)n1O`, the Potency is reported as 23.5 µM (active). With `COc1ccc(-c2oc3cc(OC)ccc3c2C(=O)c2ccc(C#N)cc2)cc1` the Potency was 5.26 µM (active). With `CCC(C)N(C)C(=O)c1cc2ccccc2c(-c2ccccc2Cl)n1` (stereo not given) the Potency was 16.6 µM (active). With `OC(CN1CCC(Cc2ccc(F)cc2)CC1)c1ccc(Cl)cc1` (stereo not given) the Potency was “inactive”. For `CC(C)(C)NCC(O)c1ccc(O)c(CO)c1` (stereo not given), the Potency was “inactive”. In the case of `NS(=O)(=O)c1cc2c(cc1Cl)NC=NS2(=O)=O`, the Potency is reported as “inactive”. In the case of `CCN(c1ccccc1)c1cc(NC)[n+](C)c(C)n1`, the Potency is reported as “inactive”. With `Cc1cc(Nc2nc(N[C@@H](C)c3ncc(F)cn3)ncc2Cl)n[nH]1` the Potency was 6.62 µM (active). With `O=c1[nH]cnc2[nH]ncc12` the Potency was “inactive”. With `CC(C)NCC(O)COc1ccc(COCCOC(C)C)cc1` (stereo not given) the Potency was “inactive”. With `CCc1ccc(CCOc2ccc(CC3SC(=O)NC3=O)cc2)nc1` (stereo not given) the Potency was 18.7 µM (active).

Assay: Quantitative High-Throughput drug screen in 47 multiple myeloma cell lines against the NCATS MIPE library collection: RPMI8226_ATCC cell viability assay (AID 1919871); note: nearly all actives have a fitted effect of over 30% in size
Details: RPMI8226 myeloma viability, CellTiter-Glo ATP luminescence, 48 h; series mostly up to 45.8 µM
Outline: as §1
With `N=c1nc(N2CCCCC2)cc(N)n1O` the Potency was “inactive”. For `COc1ccc(-c2oc3cc(OC)ccc3c2C(=O)c2ccc(C#N)cc2)cc1`, the Potency was “inactive”. In the case of `OC(CN1CCC(Cc2ccc(F)cc2)CC1)c1ccc(Cl)cc1` (stereo not given), the Potency is reported as “inactive”. For `Nc1nccc(-c2ccc3noc(-c4ccc(Cl)cc4)c3c2)n1`, the Potency was “inactive”. For `CC(C)(C)NCC(O)c1ccc(O)c(CO)c1` (stereo not given), the Potency was “inactive”. In the case of `NCCc1ccc(O)c(O)c1`, the Potency is reported as 18.7 µM (active). In the case of `CCCCCCCc1ccc(CCc2cccc(O)c2C(=O)O)cc1`, the Potency is reported as 16.6 µM (active). For `NS(=O)(=O)c1cc2c(cc1Cl)NC=NS2(=O)=O`, the Potency was “inactive”. For `CCCn1c(=O)c2[nH]c(C34CC5CC3C[C@@H](C5)C4)nc2n(CCC)c1=O`, the Potency was 8.33 µM (active). In the case of `CCN(c1ccccc1)c1cc(NC)[n+](C)c(C)n1`, the Potency is reported as “inactive”. In the case of `COCC(=O)NCC=Cc1ccc2ncnc(Nc3ccc(Oc4ccc(C)nc4)c(C)c3)c2c1`, the Potency is reported as 16.6 µM (active). For `Cc1csc(NC(=O)c2sc3nc4c(c(C(F)(F)F)c3c2N)CCC4)n1`, the Potency was 13.2 µM (active). With `COc1cc2c(cc1OC)CN(CCc1ccc(NC(=O)c3cccc4c(=O)c5cccc(OC)c5[nH]c34)cc1)CC2` the Potency was “inactive”. With `Cc1cc(Nc2nc(N[C@@H](C)c3ncc(F)cn3)ncc2Cl)n[nH]1` the Potency was 11.8 µM (active). In the case of `Cn1cnc([N+](=O)[O-])c1Sc1ncnc2nc[nH]c12`, the Potency is reported as 0.935 µM (active). For `Cn1c(=O)c(F)c(Nc2ccc(I)cc2F)c2c(=O)n(C[C@@H](O)CO)cnc21`, the Potency was “inactive”. In the case of `NNCCc1ccccc1`, the Potency is reported as “inactive”. In the case of `O=c1[nH]cnc2[nH]ncc12`, the Potency is reported as “inactive”. For `CC(C)NCC(O)COc1ccc(COCCOC(C)C)cc1` (stereo not given), the Potency was “inactive”.
